Source: PubChem (National Center for Advancing Translational Sciences (NCATS))
HCV inh: qHTS Assay for Inhibitors of Hepatitis C Virus (HCV); Potency, µM (highest dose often 41.8 µM), for the others: top-dose activity change, negative = inhibition, actives largely listed as inhibitors; Huh7.5.1 HCVcc-Cre infection, luciferase reporter, 44 h; AID 651820, 2012; hit rate 3.4% among 340,000; also: potency is read from the fitted curve at half-maximal effect
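Cells seeded at 1,000/well and cultured 4 h, then compounds added followed by HCVcc-Cre virus (~0.5 moi). After 44 h further culture, luciferase substrate was added, plates held 15 min at room temperature, and luminescence read for 15 sec.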
LASV entry inh: qHTS for Inhibitors of binding or entry into cells for Lassa Virus. Lassa virus pseudotype entry inhibition, cell reporter. Potency, µM (highest dose often 37.9 µM), for inactives: top-dose activity change, negative = inhibition, actives largely listed as inhibitors. hit rate 1.2% among 300,000; calls by dose curve; tested in HEK293 cells; also: potency is read from the fitted curve at half-maximal effect; nearly all actives have a fitted effect of over 50% in size
HCMV inh: qHTS Assay for inhibitors of the human cytomegalovirus (HCMV); HFF cells, HCMV-luciferase reporter, 72 h; active compounds read low; activity change, negative = inhibition, % at 57.5 µM; hit rate 4.5% among 410,000; in the data active = activity change below about -60%; inconclusive = no clear call, values can overlap the other calls; inactive = above about -39%
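Luciferase read-out from HCMV-luciferase-infected HFFs (MOI 1 PFU/cell) 72 h post infection at 37C; compounds added after 16 h cell attachment; activity normalized between buffer-only basal and Salinomycin (10uM) inhibitor controls.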
Pf growth 48h: Primary qHTS for delayed death inhibitors of the malarial parasite plastid, 48 hour incubation | P. falciparum luciferase growth in erythrocytes, 48 h | Potency, µM (highest dose often 28.7 µM), for inactives: at the top dose activity change, negative = inhibition, hits mostly inhibitors | hit rate 5.9% among 310,000 | AID 504832, 2011; also: potency is read from the fitted curve at half-maximal effect
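Compounds are pin-transferred into medium, infected erythrocytes (2% hematocrit, 0.1% parasitemia final) are added, and plates sit one parasite generation at 37 C in 5% CO2. Detection reagent is then added and luminescence measured.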
MARV entry inh: qHTS for inhibitors of binding or entry into cells for Marburg Virus | Marburg virus pseudotyped entry inhibition, cell reporter | hit rate 1.8% among 300,000 | Potency, µM (titrated, usually from 37.8 µM), without a hit: at the top dose activity change, negative = inhibition, usual class: inhibitors; calls by dose curve; tested in HEK293 cells; also: potency is read from the fitted curve at half-maximal effect
Pf growth 96h: Primary qHTS for delayed death inhibitors of the malarial parasite plastid, 96 hour incubation. hit rate 6.9% among 320,000. Potency, µM (titrated, usually from 28.7 µM), inactives show at the top dose activity change, negative = inhibition, usual class: inhibitors. P. falciparum luciferase reporter growth, 96 h; also: potency is read from the fitted curve at half-maximal effect
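Parasite growth measured via integrated firefly luciferase reporter in P. falciparum. Infected erythrocytes at 2% hematocrit, 0.05% parasitemia final were treated 96 hours at 37 C under 5% CO2, and luminescence was read.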
* = called active by the depositor; ? = inconclusive; / = no result given; [ ] = remark or other dose. A selection: hits, their analogues and other compounds. The true share with any hit is near 14%. Unless noted, calls follow the shape of the dose curve; as a rule, active = well fitted inhibition curve with a large enough effect; inconclusive = small, poorly fitted or top-dose-only effect, or another doubt; inactive = no such curve, though single readings can be large or run the other way. % is scaled to controls: 0 for no effect and ±100 for the full control effect.

SMILES	HCV inh	LASV entry inh	HCMV inh	Pf growth 48h	MARV entry inh	Pf growth 96h
Cn1c(NC(=O)CC(C)(C)C)cc(=O)n(C)c1=O	9%	11%	?	24%	8%	?
CN(C(=O)c1cccc(NC(=O)Cc2ccc(NC(=O)C3CCCN(C(=O)C4CCC4)C3)cc2)c1)C1CCC1 (stereo not drawn)	?	/	-2	/	/	/
COc1ccc(-c2cc(C(=O)N/N=C/c3cccnc3)c3ccccc3n2)cc1	-7%	10µM*	?	15%	?	?
CCOC(=O)c1cnc2c(OC)cccc2c1N1CCN(c2ccccn2)CC1	?	?	-69*	13%	11µM*	44%
Cc1ccc(/C=N/NC(=O)Cc2cccs2)o1	15%	9%	-74*	36%	12%	4%
O=C(NCCN1CCOCC1)c1ccc(Cl)c(S(=O)(=O)N2CCOCC2)c1	4%	?	/	-5%	28%	?
CCOc1ccc2[nH]c(=O)c(CN(CCO)C3(c4nnnn4C4CCCCC4)CCCCC3)cc2c1	11%	5%	-61*	-8%	?	0%
COC(=O)CC1C(=O)NCCN1Cc1cn(-c2ccc(C)cc2)nc1-c1cccc(C)c1 (stereo not drawn)	-14%	-15%[46.1 µM]	31	?	0%[46.1 µM]	10µM*
O=C(Nc1cccnc1)c1cc(-c2ccc(Br)cc2)nc2ccccc12	3.2µM*	?	40	?	?	-8%
Cn1cnc2nc(Cl)nc(Cl)c21	32µM*	?	-72*	/	?	/
Cc1ccc(C2CN(CCC(N)=O)C(=O)CO2)cc1 (stereo not drawn)	6%	/	4	17%	/	79%
O=C(/C=C/[C@H]1O[C@@H](n2ccc(=O)[nH]c2=O)[C@H](O)[C@@H]1O)NCc1ccc2c(c1)OCO2	/	/	30	/	/	/
CCc1nc(N)nc(N)c1-c1ccc(Cl)c([N+](=O)[O-])c1	?	?	-99*	/	?	/
O=C1CCC(=O)N1c1ccccc1-c1ccccc1	15%	?	34	-1%	-3%	-17%
Cc1ccc(NC(=O)Cn2cc(S(=O)(=O)c3ccccc3)c(=O)c3cc4c(cc32)OCO4)cc1	/	?	-9	/	?	/
O=C(N1CCOCC1)N1CCN(Cc2ccccc2)CC1	9%	-1%	71	16%	14%	1.7µM*
O=C(Nc1nc(-c2ccncc2)cs1)C1c2ccccc2Oc2ccccc21	?	-1%	-39	?	?	?
O=[N+]([O-])c1ccc(S(=O)(=O)Nc2nc3ccccc3nc2Nc2ccccc2)cc1	?	-21%	-80*	?	?	16%
O=C(NCCc1ccccc1)c1cc2ccccc2oc1=O	0%	/	-103*	3%	/	9.3µM*
O=C(NN=C1CCN(Cc2ccccc2)CC1)c1cc(Br)ccc1O	-5%	/	-34	45%	/	1.9µM*
COC(=O)c1ccc(C23CC4(C2)[C@H](CN(Cc2ccc(C(F)(F)F)cc2)[C@@H]4c2ccccc2)C3c2ccccc2)cc1 (stereo partly drawn)	28%[8.37 µM]	/	/	?	/	?
COc1ccc(C)cc1NC(=O)NCCn1nnc2cc(S(=O)(=O)N(C)C)ccc21	/	-3%[46.1 µM]	-14	/	/	/
CCOC(=O)c1cnc2c(ccc3ccccc32)c1NCCN(C)C	-26%	/	-4	0%	/	12%
OCCN1CCN(CCCN2c3ccccc3Sc3ccc(C(F)(F)F)cc32)CC1	?	7.3µM*	-16	5.2µM*	13µM*	1.9µM*
Cc1ccc(S(=O)(=O)N2CCC(c3nnc(-c4cccc(C)c4)o3)CC2)cc1	/	-23%[46.1 µM]	-92*	/	-4%[46.1 µM]	/
SMILES	HCV inh	LASV entry inh	HCMV inh	Pf growth 48h	MARV entry inh	Pf growth 96h
O=C(CC(c1cccs1)N1Cc2ccccc2C1=O)Nc1ccc(F)cc1 (stereo not drawn)	/	2%[46.1 µM]	1	/	/	/
Cc1cc(C)c(C(=O)CN2C(=O)C(=O)N(C3CCCC3)C2=O)cc1C	4%	/	8	-2%	/	22%
CCOC(=O)N1CCC(Nc2c(-c3ccc(C)cc3)c(=O)c2=O)CC1	21%	?	-10	-1%	-2%	3%
Cc1ccc(C)n1-c1nnc(N2CCCC(C(=O)NCc3cccc(Cl)c3)C2)s1 (stereo not drawn)	/	-10%[46.1 µM]	-8	/	?	/
Cc1ccnc(NC(=O)c2oc3ccccc3c2C)c1	?	3.5µM*	0	37%	?	4%
O=C1N=C(N2CCC(Cc3ccccc3)CC2)S/C1=C/c1cn[nH]c1-c1ccccc1	?	?	-17	?	10µM*	?
Cc1ccc(S(=O)(=O)N2C[C@H]3C(=O)C[C@@H](c4ccccc4)N(S(=O)(=O)c4ccccc4)[C@H]3C[C@H]2c2ccccc2)cc1	/	/	-7	/	/	/
COc1ccc(C)cc1NC(=O)c1ccc(=O)n(Cc2ccccc2)c1	/	-19%[46.1 µM]	-27	/	/	/
CN1CCN(c2ccccc2NC(=O)c2ccc(-c3ccc(Br)cc3)o2)CC1	?	-2%[46.1 µM]	/	13µM*	?	4%
COc1cc(-c2nc(C(=O)NC3CCCCC3)cc3c2[nH]c2ccccc23)cc(OC)c1OC	?	/	-25	6.6µM*	/	?
CCOc1cc(C(=O)N(Cc2nc(-c3ccc(C)cc3)no2)C(C)C)cc(OCC)c1OCC	/	24%[46.1 µM]	-83*	/	-6%[46.1 µM]	/
N#C/C(=C\c1cccc([N+](=O)[O-])c1)C(=O)NCc1ccc(Cl)cc1	-27%	0%	-98*	?	?	?
Cc1ccc(NC(=O)Nc2cnc3ccccc3c2)cc1	-17%	19%[46.1 µM]	26	?	?	23%
O=C(CSc1nnc(-c2ccccc2Br)o1)N1CCc2ccccc2C1	-3%	-1%	-12	8%	12%	3.3µM*
O=C(COCc1cc(-c2ccc(F)cc2)on1)Nc1cccc(Cl)c1Cl	/	-4%[46.1 µM]	5	/	/	/
O=C(Nc1ccc(Cl)c(S(=O)(=O)Nc2ccccc2Cl)c1)c1cccs1	-7%	?	-17	-1%	-31%	-7%
CCOc1ccc(CCNC(=O)c2ccc3c(=O)n4c(nc3c2)CCCCC4)cc1	?	/	-8	?	/	9%
CCN1CCN(Cc2ccc(NC(=O)c3cc(NC(=O)c4cc(-c5ccc(OC)cc5)n[nH]4)cc(OC)c3)cc2C(F)(F)F)CC1	?	/	52	0.12µM*	/	0.093µM*
